“And” between values parts separate entries of the source, which are not always exact repeats. Equal values may be shown once. Out of some 5,500 compounds screened, about 2,000 (36%) were called active. About 18% were inconclusive and are not listed. No stated cut-off is given here; in the data, active means normalized growth mostly below about 0.91 (no sharp cut-off); inconclusive means no clear call, values can overlap the other calls; inactive means mostly above about 0.92. The list shows a part of the results.
Experiment: chemical genetic growth profiling, strain panel (AID 1159580);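 further: tested at 20 µM; growth read once vehicle control cultures reached saturation at 30 °C; 1 = growth at the plate median or of vehicle wells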
Settings: S. cerevisiae deletion strains, growth OD

Measured: normalized growth

CC(C)N1C(=O)c2ccccc2NS1(=O)=O
inactive: locus YAL013W, strain DEP1, stronger effect = lower value 1 | locus YAL021C, strain ccr4, stronger effect = lower value 0.947 | locus YAL026C, strain drs2, stronger effect = lower value 0.976 | locus YAL030W, strain snc1, stronger effect = lower value 0.963 | locus YBL061C, strain skt5, stronger effect = lower value 0.973 | locus YBR009C, strain hhf1, stronger effect = lower value 0.961 | locus YBR021W, strain FUR4, stronger effect = lower value 0.966 | locus YBR023C, strain chs3, stronger effect = lower value 0.983 | locus YBR171W, strain sec66, stronger effect = lower value 0.968 | locus YBR229C, strain ROT2, stronger effect = lower value 1 | locus YBR231C, strain swc5, stronger effect = lower value 0.994 | locus YBR279W, strain paf1, stronger effect = lower value 0.977 | locus YCL011C, strain gbp2, stronger effect = lower value 0.962 | locus YCL016C, strain dcc1, stronger effect = lower value 0.969 | locus YCL029C, strain bik1, stronger effect = lower value 0.999 | locus YCL069W, strain vba3, stronger effect = lower value 0.969 | locus YCR088W, strain abp1, stronger effect = lower value 0.978 | locus YDL005C, strain med2, stronger effect = lower value 0.973 | locus YDL035C, strain GPR1, stronger effect = lower value 1.01 | locus YDL040C, strain nat1, stronger effect = lower value 0.972 | locus YDL074C, strain BRE1, stronger effect = lower value 1.02 | locus YDL101C, strain DUN1, stronger effect = lower value 1.01 | locus YDL134C, strain PPH21, stronger effect = lower value 0.998 | locus YDL185W, strain tfp1, stronger effect = lower value 1 | locus YDL192W, strain arf1, stronger effect = lower value 1.01 | locus YDR001C, strain nth1, stronger effect = lower value 0.955 | locus YDR069C, strain doa4, stronger effect = lower value 0.995 | locus YDR101C, strain arx1, stronger effect = lower value 0.999 | locus YDR137W, strain rgp1, stronger effect = lower value 0.971 | locus YDR150W, strain NUM1, stronger effect = lower value 0.996 | locus YDR159W, strain sac3, stronger effect = lower value 1.02 | locus YDR162C, strain NBP2, stronger effect = lower value 1.02 | locus YDR195W, strain ref2 0.935 | locus YDR297W, strain sur2, stronger effect = lower value 0.988 | locus YDR318W, strain mcm21, stronger effect = lower value 1.01 | locus YDR334W, strain swr1, stronger effect = lower value 0.957 | locus YDR335W, strain msn5, stronger effect = lower value 0.978 | locus YDR388W, stronger effect = lower value 0.998 | locus YDR392W, strain spt3, stronger effect = lower value 1.02 | locus YDR502C, strain sam2, stronger effect = lower value 1.01 | locus YEL003W, strain gim4, stronger effect = lower value 0.973 | locus YEL037C, strain rad23, stronger effect = lower value 0.976 | locus YEL061C, strain CIN8 (second series), stronger effect = lower value 0.966 | locus YEL061C, strain CIN8, stronger effect = lower value 0.992 | locus YER015W, strain faa2, stronger effect = lower value 0.966 | locus YER016W, strain bim1, stronger effect = lower value 0.965 | locus YER110C, stronger effect = lower value 1 | locus YER111C, strain swi4, stronger effect = lower value 0.979 | locus YER155C, strain BEM2 (second series), stronger effect = lower value 1 | locus YER155C, strain BEM2, stronger effect = lower value 0.994 | locus YER167W, strain BCK2, stronger effect = lower value 1 | locus YFR010W, strain ubp6, stronger effect = lower value 0.96 | locus YGL078C, strain dbp3, stronger effect = lower value 0.993 | locus YGL086W, strain mad1, stronger effect = lower value 0.996 | locus YGL167C, strain pmr1, stronger effect = lower value 0.958 | locus YGL173C, strain kem1, stronger effect = lower value 0.979 | locus YGL227W, strain vid30, stronger effect = lower value 0.989 | locus YGL240W, strain doc1, stronger effect = lower value 1 | locus YGL248W, strain PDE1, stronger effect = lower value 1.01 | locus YGL253W, strain hxk2, stronger effect = lower value 0.984 | locus YGR078C, strain PAC10, stronger effect = lower value 0.995 | locus YGR135W, strain pre9, stronger effect = lower value 1.01 | locus YGR229C, strain SMI1, stronger effect = lower value 1.02 | locus YGR252W, strain gcn5, stronger effect = lower value 1.01 | locus YHR013C, strain ard1, stronger effect = lower value 0.95 | locus YHR027C, strain rpn1, stronger effect = lower value 0.968 | locus YHR030C, strain SLT2, stronger effect = lower value 0.972 and 0.994 | locus YHR079C, strain IRE1 (second series), stronger effect = lower value 1 | locus YHR079C, strain IRE1, stronger effect = lower value 0.982 | locus YHR094C, strain hxt1, stronger effect = lower value 0.996 | locus YHR129C, strain ARP1, stronger effect = lower value 0.996 | locus YHR142W, strain chs7, stronger effect = lower value 0.962 | locus YHR200W, strain rpn10, stronger effect = lower value 0.995 | locus YIL066C, strain RNR3, stronger effect = lower value 1.03 | locus YIL073C, strain SPO22, stronger effect = lower value 1.07 | locus YIL125W, strain kgd1, stronger effect = lower value 1.01 | locus YIR030C, strain dcg1, stronger effect = lower value 0.997 | locus YJL092W, strain hpr5, stronger effect = lower value 0.971 | locus YJL095W, strain BCK1 (second series), stronger effect = lower value 0.969 | locus YJL095W, strain BCK1, stronger effect = lower value 1.01 and 0.986 | locus YJL115W, strain asf1, stronger effect = lower value 0.956 | locus YJL129C, strain trk1, stronger effect = lower value 0.961 | locus YJL134W, strain LCB3, stronger effect = lower value 1 | locus YJL154C, strain vps35, stronger effect = lower value 0.963 | locus YJL164C, strain tpk1, stronger effect = lower value 0.988 | locus YJL166W, strain qcr8, stronger effect = lower value 0.987 | locus YJL168C, strain set2, stronger effect = lower value 1 | locus YJL187C, strain SWE1 (second series), stronger effect = lower value 0.997 | locus YJR043C, strain POL32, stronger effect = lower value 1 | locus YJR066W, strain TOR1, stronger effect = lower value 0.962 | locus YJR075W, strain HOC1, stronger effect = lower value 1.02
